About 2,000 (36%) of roughly 5,500 compounds were called active. Roughly 18% stayed inconclusive and do not appear here. Rule as the data show it: active = normalized growth mostly below about 0.91 (no sharp cut-off); inconclusive = no clear call, values can overlap the other calls; inactive = mostly above about 0.92. This is one part of the list.
Assay: chemical genetic growth profiling, strain panel (AID 1159580);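 also: tested at 20 µM; growth read once vehicle control cultures reached saturation at 30 °C; 1 = growth at the plate median or of vehicle wells; lower values mean less growth of the strain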
Details: S. cerevisiae deletion strains, growth OD

Measured: normalized growth

CC(=O)O[C@@H]1CC2C(C)(C)C(=O)C3OC3[C@]2(C)C2CC[C@@]3(C)[C@H](c4ccoc4)OC(=O)C4OC43[C@@]21C (some centres not stated)
active: locus YKL085W, strain MDH1 (second series), stronger effect = lower value 1.13 [resistant] | locus YKL085W, strain MDH1, stronger effect = lower value 1.13 [resistant]
inactive: locus YAL021C, strain ccr4, stronger effect = lower value 0.988 | locus YAL026C, strain drs2, stronger effect = lower value 0.984 | locus YAL030W, strain snc1, stronger effect = lower value 0.993 | locus YBL061C, strain skt5, stronger effect = lower value 0.97 | locus YBR009C, strain hhf1, stronger effect = lower value 0.981 | locus YBR021W, strain FUR4, stronger effect = lower value 0.964 | locus YBR023C, strain chs3, stronger effect = lower value 0.982 | locus YBR171W, strain sec66, stronger effect = lower value 0.966 | locus YBR229C, strain ROT2, stronger effect = lower value 0.994 | locus YBR231C, strain swc5, stronger effect = lower value 0.975 | locus YBR279W, strain paf1, stronger effect = lower value 0.988 | locus YCL011C, strain gbp2, stronger effect = lower value 0.993 | locus YCL016C, strain dcc1, stronger effect = lower value 0.991 | locus YCL029C, strain bik1, stronger effect = lower value 1 | locus YCL061C, strain MRC1, stronger effect = lower value 0.988 | locus YCL069W, strain vba3, stronger effect = lower value 0.982 | locus YCR088W, strain abp1, stronger effect = lower value 0.987 | locus YDL005C, strain med2, stronger effect = lower value 0.971 | locus YDL035C, strain GPR1, stronger effect = lower value 1.01 | locus YDL040C, strain nat1, stronger effect = lower value 0.972 | locus YDL074C, strain BRE1, stronger effect = lower value 0.994 | locus YDL101C, strain DUN1, stronger effect = lower value 1.01 | locus YDL185W, strain tfp1, stronger effect = lower value 0.999 | locus YDL192W, strain arf1, stronger effect = lower value 1.01 | locus YDR001C, strain nth1, stronger effect = lower value 0.986 | locus YDR069C, strain doa4, stronger effect = lower value 0.993 | locus YDR101C, strain arx1, stronger effect = lower value 1.01 | locus YDR137W, strain rgp1, stronger effect = lower value 1 | locus YDR150W, strain NUM1, stronger effect = lower value 1.01 | locus YDR159W, strain sac3, stronger effect = lower value 0.941 | locus YDR162C, strain NBP2, stronger effect = lower value 1.02 | locus YDR195W, strain ref2 0.978 | locus YDR297W, strain sur2, stronger effect = lower value 0.983 | locus YDR318W, strain mcm21, stronger effect = lower value 0.997 | locus YDR334W, strain swr1, stronger effect = lower value 0.972 | locus YDR335W, strain msn5, stronger effect = lower value 0.987 | locus YDR388W, stronger effect = lower value 1 | locus YDR392W, strain spt3, stronger effect = lower value 0.966 | locus YDR502C, strain sam2, stronger effect = lower value 0.992 | locus YEL003W, strain gim4, stronger effect = lower value 0.979 | locus YEL037C, strain rad23, stronger effect = lower value 0.974 | locus YEL061C, strain CIN8 (second series), stronger effect = lower value 0.983 | locus YER015W, strain faa2, stronger effect = lower value 0.992 | locus YER016W, strain bim1, stronger effect = lower value 0.987 | locus YER110C, stronger effect = lower value 1 | locus YER111C, strain swi4, stronger effect = lower value 0.976 | locus YER155C, strain BEM2 (second series), stronger effect = lower value 0.986 | locus YER155C, strain BEM2, stronger effect = lower value 0.996 | locus YER167W, strain BCK2, stronger effect = lower value 1.01 | locus YFR010W, strain ubp6, stronger effect = lower value 0.964 | locus YGL078C, strain dbp3, stronger effect = lower value 0.997 | locus YGL086W, strain mad1, stronger effect = lower value 1.03 | locus YGL167C, strain pmr1, stronger effect = lower value 0.971 | locus YGL173C, strain kem1, stronger effect = lower value 0.986 | locus YGL227W, strain vid30, stronger effect = lower value 0.988 | locus YGL240W, strain doc1, stronger effect = lower value 0.96 | locus YGL248W, strain PDE1, stronger effect = lower value 1.01 | locus YGL253W, strain hxk2, stronger effect = lower value 0.94 | locus YGR135W, strain pre9, stronger effect = lower value 0.975 | locus YGR252W, strain gcn5, stronger effect = lower value 0.928 | locus YHR013C, strain ard1, stronger effect = lower value 0.969 | locus YHR027C, strain rpn1, stronger effect = lower value 0.978 | locus YHR030C, strain SLT2, stronger effect = lower value 0.988 | locus YHR079C, strain IRE1 (second series), stronger effect = lower value 1 | locus YHR079C, strain IRE1, stronger effect = lower value 1 | locus YHR094C, strain hxt1, stronger effect = lower value 1 | locus YHR129C, strain ARP1, stronger effect = lower value 1.01 | locus YHR142W, strain chs7, stronger effect = lower value 0.965 | locus YHR200W, strain rpn10, stronger effect = lower value 1 | locus YIL066C, strain RNR3, stronger effect = lower value 1.01 | locus YIL073C, strain SPO22, stronger effect = lower value 1.04 | locus YIL125W, strain kgd1, stronger effect = lower value 0.996 | locus YIR030C, strain dcg1, stronger effect = lower value 0.998 | locus YJL092W, strain hpr5, stronger effect = lower value 0.981 | locus YJL095W, strain BCK1 (second series), stronger effect = lower value 0.99 | locus YJL095W, strain BCK1, stronger effect = lower value 1 | locus YJL115W, strain asf1, stronger effect = lower value 0.982 | locus YJL129C, strain trk1, stronger effect = lower value 0.965 | locus YJL134W, strain LCB3, stronger effect = lower value 1.01 | locus YJL154C, strain vps35, stronger effect = lower value 0.98 | locus YJL164C, strain tpk1, stronger effect = lower value 1.03 | locus YJL166W, strain qcr8, stronger effect = lower value 0.987 | locus YJL168C, strain set2, stronger effect = lower value 0.996 | locus YJL187C, strain SWE1 (second series), stronger effect = lower value 1 | locus YJL187C, strain SWE1, stronger effect = lower value 0.993 | locus YJR066W, strain TOR1, stronger effect = lower value 0.942 | locus YKL009W, strain mrt4, stronger effect = lower value 1.08 | locus YKL068W, stronger effect = lower value 1.01 | locus YKL160W, strain elf1, stronger effect = lower value 1 | locus YKL190W, strain CNB1, stronger effect = lower value 1.01 | locus YKR001C, strain vps1, stronger effect = lower value 0.989 | locus YKR026C, strain gcn3, stronger effect = lower value 0.977 | locus YKR091W, strain srl3, stronger effect = lower value 0.982 | locus YLL001W, strain dnm1, stronger effect = lower value 0.991 | locus YLL026W, stronger effect = lower value 0.988 | locus YLL041C, strain sdh2, stronger effect = lower value 0.981 | locus YLR027C, strain aat2, stronger effect = lower value 0.962 | locus YLR039C, strain RIC1, stronger effect = lower value 1.06 | locus YLR058C, strain SHM2, stronger effect = lower value 1.01 | locus YLR102C, strain apc9, stronger effect = lower value 1 | locus YLR113W, strain HOG1, stronger effect = lower value 0.999 | locus YLR221C, strain rsa3, stronger effect = lower value 0.964 | locus YLR258W, strain gsy2, stronger effect = lower value 0.99 | locus YLR262C, strain YPT6 (second series), stronger effect = lower value 0.994 | locus YLR268W, strain sec22, stronger effect = lower value 1.01 | locus YLR320W, strain mms22, stronger effect = lower value 0.966 | locus YLR342W, strain FKS1, stronger effect = lower value 0.985 | locus YLR357W, strain rsc2, stronger effect = lower value 0.953 | locus YLR370C, strain arc18, stronger effect = lower value 0.971 | locus YLR371W, strain rom2, stronger effect = lower value 0.997 | locus YLR384C, strain iki3, stronger effect = lower value 0.993 | locus YLR418C, strain cdc73, stronger effect = lower value 0.979 | locus YML016C, strain PPZ1, stronger effect = lower value 1.01 | locus YML032C, strain rad52, stronger effect = lower value 1.01 | locus YML120C, strain ndi1, stronger effect = lower value 0.992 | locus YML124C, strain tub3, stronger effect = lower value 1 | locus YMR058W, strain fet3, stronger effect = lower value 0.986 | locus YMR078C, strain ctf18, stronger effect = lower value 1.01 | locus YMR125W, strain sto1, stronger effect = lower value 0.999 | locus YMR129W, stronger effect = lower value 0.987 | locus YMR205C, strain PFK2, stronger effect = lower value 0.991 | locus YMR223W, strain ubp8, stronger effect = lower value 0.998 | locus YMR231W, strain pep5, stronger effect = lower value 0.95 | locus YMR307W, strain GAS1, stronger effect = lower value 0.941 | locus YNL067W, strain RPL9B, stronger effect = lower value 0.997 | locus YNL071W, strain lat1, stronger effect = lower value 0.99 | locus YNL183C, strain NPR1, stronger effect = lower value 0.963 | locus YNL209W, strain ssb2, stronger effect = lower value 0.998 | locus YNL233W, strain BNI4, stronger effect = lower value 1.03 | locus YNL248C, strain rpa49, stronger effect = lower value 0.973 | locus YNL250W, strain rad50, stronger effect = lower value 0.983 | locus YNL271C, strain bni1, stronger effect = lower value 1 | locus YNL298W, strain CLA4, stronger effect = lower value 1 | locus YNL307C, strain MCK1, stronger effect = lower value 0.993 | locus YNL322C, strain KRE1 (second series), stronger effect = lower value 0.978 | locus YNL322C, strain KRE1, stronger effect = lower value 1.01 | locus YNR049C, strain mso1, stronger effect = lower value 0.976 | locus YNR052C, strain pop2, stronger effect = lower value 0.996 | locus YOL012C, strain htz1 0.75 | locus YOL147C, strain pex11, stronger effect = lower value 1.01 | locus YOR001W, strain rrp6, stronger effect = lower value 0.97 | locus YOR061W, strain CKA2, stronger effect = lower value 1 | locus YOR069W, strain VPS5, stronger effect = lower value 1 | locus YOR070C, strain gyp1, stronger effect = lower value 0.975 | locus YOR080W, strain dia2, stronger effect = lower value 0.971 | locus YOR083W, strain WHI5, stronger effect = lower value 1.01 | locus YOR106W, strain vam3, stronger effect = lower value 0.994 | locus YOR136W, strain idh2, stronger effect = lower value 0.997 | locus YOR144C, strain elg1, stronger effect = lower value 1.02 | locus YOR184W, strain ser1, stronger effect = lower value 1.01 | locus YOR231W, strain MKK1, stronger effect = lower value 0.986 | locus YOR265W, strain rbl2, stronger effect = lower value 0.981 | locus YOR270C, strain vph1, stronger effect = lower value 0.922 | locus YOR290C, strain snf2, stronger effect = lower value 0.994 | locus YOR316C, strain cot1, stronger effect = lower value 1 | locus YPL051W, strain arl3, stronger effect = lower value 0.986 | locus YPL078C, strain atp4, stronger effect = lower value 0.994 | locus YPL106C, strain sse1, stronger effect = lower value 0.989 | locus YPL240C, strain hsp82, stronger effect = lower value 0.981 | locus YPL256C, strain CLN2, stronger effect = lower value 0.984 | locus YPR119W, strain clb2, stronger effect = lower value 0.996 | locus YPR141C, strain kar3, stronger effect = lower value 1.01 | locus YPR163C, strain tif3, stronger effect = lower value 0.999 | locus YPR167C, strain met16, stronger effect = lower value 0.998 | strain wtn01, stronger effect = lower value 1

Source: PubChem BioAssay AID1159580 (chemical genetic matrix, 2015)
